In PubChem BioAssay:
The source made the active and inactive calls.

How the values were obtained:
[1] = tested on: Human papillomavirus type 1a protein E7 (residues 44-93); assay: small molecules binding HPV E7 44-93 – biochemical, small-molecule microarray, residues 44-93, 635 nm fluorescence, primary screen (AID 1108); conditions: fluorescence 635 nm, higher = more signal;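 further: E7 fragment applied at 1 µg/mL in TBST for 1 h at 4 C; score combines spot fluorescence with its signal to noise ratio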
[2] = hepatitis C replication reporter changes, two-sided – Huh7 cells, luciferase reporter, HCV replication inhibitor project, primary screen (AID 1109); conditions: Huh7 HCV replicon luciferase reporter, 48 h; higher = more signal;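 further: huh7 hepatoma cells harbouring a luciferase neomycin HCV replicon reporter; luciferase luminescence as measure of HCV replicon replication; test concentration not given here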
[3] = target: Left-right determination factor 2 (Homo sapiens) (UniProt O00292); assay: small molecules binding LEFTY2 protein – biochemical, small-molecule microarray, 635 nm fluorescence scan, primary screen (AID 1110); conditions: higher = more signal
Chain of Left-right determination factor 2 (Homo sapiens) (O00292 whole entry, looked up): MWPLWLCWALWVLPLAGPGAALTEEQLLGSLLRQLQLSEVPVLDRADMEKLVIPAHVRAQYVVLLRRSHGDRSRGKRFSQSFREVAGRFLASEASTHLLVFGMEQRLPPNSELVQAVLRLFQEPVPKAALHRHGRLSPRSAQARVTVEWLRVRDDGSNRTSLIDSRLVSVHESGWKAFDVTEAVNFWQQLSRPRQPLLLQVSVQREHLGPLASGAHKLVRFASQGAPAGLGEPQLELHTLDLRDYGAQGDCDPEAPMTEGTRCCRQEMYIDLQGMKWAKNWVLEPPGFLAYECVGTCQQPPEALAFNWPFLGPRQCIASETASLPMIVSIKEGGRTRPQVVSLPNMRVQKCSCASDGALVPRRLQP

[4] = target: Calmodulin-1 (Homo sapiens) (UniProt P0DP23); assay: small molecules binding calmodulin-1 with EGTA – biochemical, small-molecule microarray, Cy5-labelled CALM1, profiling panel (AID 1111); conditions: Cy5-CALM1 binding fluorescence, higher = more signal;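 further: labelled calmodulin applied in Tris saline Tween buffer holding calcium plus EGTA and DTT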
[5] = target: Calmodulin-1 (Homo sapiens) (UniProt P0DP23); assay: small molecules binding Ca-loaded calmodulin-1 – biochemical, small-molecule microarray, Cy5-labelled CALM1, plus calcium, artefact control for SMM control-protein annotation, profiling panel (AID 1112); conditions: Cy5-CALM1 binding fluorescence, higher = more signal;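 further: score merges spot fluorescence with signal to noise from triplicate slides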
[6] = probe aWnt5a binding to arrayed compounds – biochemical, biotinylated probe, 635/667 nm fluorescence, primary screen (AID 1113); conditions: small-molecule microarray, higher = more signal;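 further: score merges 667 nm fluorescence intensity with signal-to-noise per printed feature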
[7] = probe aShh binding to arrayed compounds – biochemical, biotinylated probe, 635/667 nm fluorescence, primary screen (AID 1114); conditions: small-molecule microarray, higher = more signal;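 further: probe is biotin-labelled aShh protein from a stem cell growth factor screen; measures binding of labelled protein to compounds printed on the slide; score merges feature fluorescence at 667 nm with signal-to-noise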
[8] = probe aNog binding to arrayed compounds – biochemical, biotinylated probe, 635/667 nm fluorescence, primary screen (AID 1115); conditions: small-molecule microarray, higher = more signal;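 further: probe is biotinylated aNog protein used at 0.15 µg/mL for 1 h at 4 C; z-score combines 667 nm fluorescence of each spot with its signal to noise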
[9] = target: Torsin-1A-interacting protein 1 (Homo sapiens) (UniProt Q5JTV8); assay: compound microarray binding of lysate hLAP1 – cell lysate, small-molecule microarray, COS7 lysate, 635/667 nm fluorescence, primary screen (AID 1116); conditions: 635 nm fluorescence, higher = more signal
Chain of Torsin-1A-interacting protein 1 (Homo sapiens) (Q5JTV8 whole entry, looked up): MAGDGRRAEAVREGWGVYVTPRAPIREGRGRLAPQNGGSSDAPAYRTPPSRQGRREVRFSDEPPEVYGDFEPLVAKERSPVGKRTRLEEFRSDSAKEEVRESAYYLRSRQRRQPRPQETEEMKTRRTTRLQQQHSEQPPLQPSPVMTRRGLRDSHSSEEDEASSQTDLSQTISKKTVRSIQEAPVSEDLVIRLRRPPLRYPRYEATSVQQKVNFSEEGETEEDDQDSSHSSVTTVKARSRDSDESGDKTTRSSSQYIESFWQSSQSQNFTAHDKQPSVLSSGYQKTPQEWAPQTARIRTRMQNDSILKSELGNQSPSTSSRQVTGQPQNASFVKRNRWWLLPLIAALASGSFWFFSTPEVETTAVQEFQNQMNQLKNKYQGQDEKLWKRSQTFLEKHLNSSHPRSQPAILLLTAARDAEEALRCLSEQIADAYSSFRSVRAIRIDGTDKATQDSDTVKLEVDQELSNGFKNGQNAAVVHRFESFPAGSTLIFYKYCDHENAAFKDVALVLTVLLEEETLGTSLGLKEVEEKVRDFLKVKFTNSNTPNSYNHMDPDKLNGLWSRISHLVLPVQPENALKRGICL

[10] = target: Alpha-bungarotoxin (Bungarus multicinctus) (UniProt P60615); assay: compounds binding labelled alpha-BTX control protein – biochemical, small-molecule microarray, Alexa647 label, 635/667 nm fluorescence, artefact control for SMM control protein annotation, profiling panel (AID 1117); conditions: alpha-BTX-A647 binding fluorescence, higher = more signal
Chain of Alpha-bungarotoxin (Bungarus multicinctus) (P60615 whole entry, looked up): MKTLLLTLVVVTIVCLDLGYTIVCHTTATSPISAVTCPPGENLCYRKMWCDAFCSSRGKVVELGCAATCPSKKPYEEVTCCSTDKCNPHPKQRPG

Albumin (Bos taurus) = Albumin (Bos taurus) (UniProt P02769); assay: compounds binding labelled BSA control protein – biochemical, small-molecule microarray, Alexa647 label, 635/667 nm fluorescence, artefact control for SMM control protein annotation, profiling panel (AID 1118); conditions: BSA-A647 binding, fluorescence 635 nm, higher = more signal;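 further: score merges 667 nm emission intensity and signal-to-noise per printed compound spot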
Chain of Albumin (Bos taurus) (P02769 whole entry, looked up): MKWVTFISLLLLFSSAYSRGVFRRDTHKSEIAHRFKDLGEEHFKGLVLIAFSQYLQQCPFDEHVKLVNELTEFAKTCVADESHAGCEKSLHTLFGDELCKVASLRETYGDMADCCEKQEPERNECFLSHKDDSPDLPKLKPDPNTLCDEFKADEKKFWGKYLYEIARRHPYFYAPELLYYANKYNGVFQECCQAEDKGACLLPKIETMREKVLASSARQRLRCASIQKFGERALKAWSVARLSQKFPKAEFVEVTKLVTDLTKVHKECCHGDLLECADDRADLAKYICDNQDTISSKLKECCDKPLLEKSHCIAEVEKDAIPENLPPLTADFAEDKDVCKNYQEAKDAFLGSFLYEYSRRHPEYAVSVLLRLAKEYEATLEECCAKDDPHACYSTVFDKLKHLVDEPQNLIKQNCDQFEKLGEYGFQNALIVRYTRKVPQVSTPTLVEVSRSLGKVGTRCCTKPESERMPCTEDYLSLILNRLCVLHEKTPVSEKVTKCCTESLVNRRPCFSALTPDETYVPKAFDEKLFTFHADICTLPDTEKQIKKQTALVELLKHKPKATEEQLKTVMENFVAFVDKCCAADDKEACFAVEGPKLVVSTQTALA

[11] = probe aXIP binding to arrayed compounds – biochemical, NeuroSMM set, 635/667 nm fluorescence, primary screen (AID 1119); conditions: small-molecule microarray, higher = more signal, called active from +8 up or from −8 down;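 further: probe is the protein aXip251-270 applied at 1 µg/mL to compound-printed slides; binding of probe to printed compounds measured as 667 nm fluorescence plus signal to noise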
[12] = probe aNOTCH3 binding on compound microarray – biochemical, small-molecule microarray, 635/667 nm fluorescence, primary screen (AID 1120); conditions: higher = more signal;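 further: probe is a biotin-tagged antibody raised against NOTCH3 rather than NOTCH3 protein; score merges spot fluorescence near 667 nm with spot signal to noise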
[13] = probe aNOTCH2 binding on compound microarray – biochemical, small-molecule microarray, 635/667 nm fluorescence, primary screen (AID 1121); conditions: higher = more signal;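 further: score merges feature fluorescence read at 667 nm with its signal to noise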
[14] = target: Carbonic anhydrase 2 (Homo sapiens) (UniProt P00918); assay: compounds binding carbonic anhydrase 2 – biochemical, small-molecule microarray, Alexa647-labelled CAII, profiling panel (AID 1122); conditions: CAII-A647 binding fluorescence, higher = more signal
[15] = COS7 lysate on small-molecule microarray, probe aHis, 635 nm (AID 1123); conditions: COS7 cell lysate, fluorescence, higher = more signal;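 further: z-score combines 667nm fluorescence intensity with signal-to-noise per printed compound spot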
[16] = probe aLAP1 signal on lysate-treated microarray – cell lysate, small-molecule microarray, COS7 lysate, primary screen (AID 1124); conditions: probe aLAP1, fluorescence, higher = more signal;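 further: lysate comes from COS7 cells expressing LAP1 and is applied at 0.3 µg/mL; score merges spot fluorescence near 667 nm with signal-to-noise over triplicate slides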
Sam68 (KHDRBS1) = assay: compounds binding KHDRBS1 protein – biochemical, small-molecule microarray, 635 nm fluorescence, primary screen (AID 1125); conditions: higher = more signal;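 further: score merges 667 nm channel intensity with signal to noise over triplicate slides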
[17] = tested on: Chordin-like protein 2 (CHRDL2); assay: compounds binding chordin-like 2 – biochemical, small-molecule microarray, 635 nm fluorescence, primary screen (AID 1126); conditions: fluorescence 635 nm, higher = more signal;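 further: printed compound slides probed with Chrdl2 protein at 4 µg/mL for 1 h at 4 C; score merges 667 nm emission intensity with signal to noise over three replicate slides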
[18] = target: Concanavalin-A (Canavalia ensiformis) (UniProt P02866); assay: compounds binding concanavalin A lectin – biochemical, small-molecule microarray, Alexa647 label, 635 nm, artefact control for SMM control protein annotation, primary screen (AID 1127); conditions: ConA-A647 binding fluorescence, higher = more signal;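 further: z combines 667 nm emission intensity with signal-to-noise across three replicate slides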
Chain of Concanavalin-A (Canavalia ensiformis) (P02866 whole entry, looked up): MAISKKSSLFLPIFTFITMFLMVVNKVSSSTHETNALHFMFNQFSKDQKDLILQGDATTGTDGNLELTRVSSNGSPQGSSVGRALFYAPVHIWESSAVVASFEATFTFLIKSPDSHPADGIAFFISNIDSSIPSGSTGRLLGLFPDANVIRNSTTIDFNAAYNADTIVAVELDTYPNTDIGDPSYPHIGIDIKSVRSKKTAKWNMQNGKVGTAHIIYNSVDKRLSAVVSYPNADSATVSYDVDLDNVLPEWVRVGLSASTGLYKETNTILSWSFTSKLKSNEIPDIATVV

SMILES	composite z-score [1]	z-score [2]	composite z-score [3]	composite z-score [4]	composite z-score [5]	composite z-score [6]	composite z-score [7]	composite z-score [8]	composite z-score [9]	composite z-score [10]	composite z-score (Albumin (Bos taurus))	composite Z-score [11]	composite z-score [12]	composite z-score [13]	composite z-score [14]	composite z-score [15]	composite z-score [16]	composite z-score (Sam68 (KHDRBS1))	composite z-score [17]	composite z-score [18]
COC(=O)CC=C[C@H](C)[C@H](CO)NS(=O)(=O)c1ccc(C)cc1	0.144	-0.763	0.703	-0.756	-0.624	-0.124	-0.117	-0.0094	0.729	0.219	-0.333	0.755 (inactive)	0.0522	-0.13	0.131	-0.0961	0.121	0.217	0.91	0.579
O=C1[C@H]2[C@H]3[C@H](O)[C@H](O)CC(=NOCc4ccccc4)[C@H]3CC[C@H]2C(=O)N1c1ccc(F)cc1F	-0.642	0.473	0.349	-0.251	-0.349	-0.123	-0.339	-0.47	-0.273	-0.0546	0.155	-0.801 (inactive)	-0.308	-0.265	0.784	-0.137	-0.713	-0.626	0.0499	-0.111
COC(=O)[C@@H]1N=C(c2ccc(OCCCO)cc2)O[C@@H]1c1ccccc1N=[N+]=[N-]	0.515	-1.66	-0.187	1.54	1.04	-0.0445	0.214	0.619	1.27	1.42	0.731	-0.384 (inactive)	0.149	-0.0534	0.666	1.92	0.35	1.05	-0.456	0.928
O=C1[C@H]2[C@H]3[C@H](O)[C@H](O)CC(=NO[C@@H]4O[C@H](CO)[C@@H](O)[C@H](O)[C@H]4O)[C@H]3CC[C@H]2C(=O)N1C1CCCCC1	1.3	0.524	0.271	-0.0656	-0.0964	-0.0721	0.0062	0.604	0.129	0.0855	0.785	-0.0164 (inactive)	0.11	-0.112	0.124	0.197	0.3	1.3	-0.298	-0.316
COCC1=C2[C@@H](CCc3ccccc3)OB(O)C[C@@H]2n2c(=O)n(-c3ccccc3)c(=O)n2C1	-0.289	0.332	0.26	-0.455	-0.438	-0.158	-0.304	-0.213	0.152	-0.148	0.352	-0.532 (inactive)	-0.0204	-0.0649	0.0995	-0.0955	0.0421	-0.0265	0.198	-0.0151
CCOC(=O)[C@H](CC(C)C)NC(=O)CCC1CC(OC(=O)NCc2cccc3ccccc23)CC2(CCCC(COC(=O)NCCc3ccccc3OC)O2)O1 (stereo not given in full)	1.38	-1.24	0.488	1.3	0.371	-0.124	-0.214	-0.335	0.607	0.588	0.752	0.0898 (inactive)	-0.155	-0.0708	0.211	0.398	0.251	1.3	0.566	1.11
O=C1c2ccccc2[C@@]2(Cc3ccccc3N(C3CC3)C2=O)[C@H](c2ccc(CO)cc2)N1Cc1ccccc1C(F)(F)F	0.223	-2.39	-1.18	-0.48	-0.382	-0.154	0.0545	-0.23	0.188	-1.37	-0.259	-0.174 (inactive)	0.062	-0.0248	0.82	-0.0061	0.439	0.219	-0.338	-0.657
CC(=O)C[C@H](O)[C@@H](NC(=O)OC(C)(C)C)C(C)C	-2.43	0.479	-0.319	-0.292	-0.327	-0.203	0.0121	-0.0926	-0.547	0.0557	-0.587	-0.24 (inactive)	-0.0903	-0.14	-0.424	-0.336	-0.286	-1.8	-0.405	-0.385
CC(C)C[C@@H]1NC(=O)[C@H]2C[C@@H](C(=O)O)[C@@H](c3ccc(O)cc3)N2C1=O	0.635	3.51	0.0945	-0.187	0.131	-0.0704	0.0611	-0.144	0.588	2.19	0.111	-0.2 (inactive)	-0.0311	-0.0586	0.419	0.666	-0.79	0.62	0.51	0.684
CCOC(=O)CCN1C(=O)[C@H]2[C@H]3[C@H](O)C=CC(=O)[C@@H]3CC[C@H]2C1=O	-0.219	0.158	0.61	-0.0738	-0.583	-0.202	-0.262	-0.147	0.174	0.335	-0.186	0.422 (inactive)	-0.0449	-0.0686	-0.078	0.107	-0.225	0.323	0.34	0.412
CCOC(=O)CCN1C(=O)[C@H]2[C@H]3[C@H](O)[C@H](O)CC(=NOC[C@@H](O)COCc4ccco4)[C@H]3CC[C@H]2C1=O	1.11	-2.99	0.622	-0.039	-0.438	-0.152	-0.0769	-0.0446	0.0386	0.351	0.494	-0.0692 (inactive)	0.0059	-0.171	0.0762	-0.128	0.0706	1.32	-0.173	0.66
